Records with an inconclusive call do not appear. A call without a number means that no potency is given here. Unmarked numbers belong to inactive results. Calls of active or inactive are those of the source. The call rests on the fitted dose curve; in most records, active means well fitted curve in the direction sought with a large enough effect; inconclusive means small, poorly fitted or top-dose-only effect, or another doubt; inactive means no such curve, though single readings can be large; an effect the other way counts as inactive or inconclusive.
Legend:
[1] = molecular target: Rap guanine nucleotide exchange factor 3 (Homo sapiens) (UniProt O95398); assay: Confirmatory qHTS for antagonist of cAMP-regulated guanine nucleotide exchange factor 3 (EPAC1) (AID 1645880); further: nearly all actives have a fitted effect of over 55% in size; further: potency means the concentration at half of the fitted maximal effect
Chain of Rap guanine nucleotide exchange factor 3 (Homo sapiens) (O95398 whole entry, looked up): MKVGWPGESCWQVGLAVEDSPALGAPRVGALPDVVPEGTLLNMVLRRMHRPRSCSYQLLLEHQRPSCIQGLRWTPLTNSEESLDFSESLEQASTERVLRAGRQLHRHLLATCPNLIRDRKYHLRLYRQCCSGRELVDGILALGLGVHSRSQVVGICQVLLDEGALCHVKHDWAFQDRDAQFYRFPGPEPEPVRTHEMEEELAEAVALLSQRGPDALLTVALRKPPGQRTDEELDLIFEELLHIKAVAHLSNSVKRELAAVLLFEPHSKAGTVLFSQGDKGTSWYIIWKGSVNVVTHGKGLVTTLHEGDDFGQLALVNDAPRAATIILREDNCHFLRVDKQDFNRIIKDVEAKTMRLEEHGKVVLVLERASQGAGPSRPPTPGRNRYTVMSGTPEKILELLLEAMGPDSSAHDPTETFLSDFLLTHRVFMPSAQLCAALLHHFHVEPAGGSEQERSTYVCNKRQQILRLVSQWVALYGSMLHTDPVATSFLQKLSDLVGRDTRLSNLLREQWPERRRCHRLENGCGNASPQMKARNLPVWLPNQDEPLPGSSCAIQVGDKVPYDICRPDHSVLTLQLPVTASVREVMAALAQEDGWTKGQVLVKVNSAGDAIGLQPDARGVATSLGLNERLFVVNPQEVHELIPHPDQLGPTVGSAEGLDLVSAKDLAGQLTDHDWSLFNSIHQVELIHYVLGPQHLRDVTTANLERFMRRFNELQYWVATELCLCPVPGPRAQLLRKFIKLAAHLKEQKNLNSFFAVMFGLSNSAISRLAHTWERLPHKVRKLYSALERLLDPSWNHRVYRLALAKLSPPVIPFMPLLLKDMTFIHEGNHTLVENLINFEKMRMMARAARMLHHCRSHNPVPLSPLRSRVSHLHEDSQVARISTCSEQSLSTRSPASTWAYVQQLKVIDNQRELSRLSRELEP
How it was run: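 Released BODIPY-GDP fluoresces less than Rap1-bound BODIPY-GDP; the signal is followed at 480/540 nm at 5-min intervals over 30 min, after 5 min at room temperature. Reactions contain 100 nM EPAC1, 250 nM RAP1B-BODIPY-GDP and 50 uM GDP; results are normalized to ATA and DMSO.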

[2] = molecular target: Rap guanine nucleotide exchange factor 3 (Homo sapiens) (UniProt O95398); assay: Confirmatory qHTS for agonist of cAMP-regulated guanine nucleotide exchange factor 3 (EPAC1) (AID 1645881); further: nearly all actives have a fitted effect of over 75% in size; further: potency means the concentration at half of the fitted maximal effect;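 on activation: EPAC1 catalysed release of BODIPY-GDP from Rap1B seen as fluorescence loss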
[3] = molecular target: Rap guanine nucleotide exchange factor 4 (Homo sapiens) (UniProt Q8WZA2); assay: Confirmatory qHTS for agonist of cAMP-regulated guanine nucleotide exchange factor 4 (EPAC2) (AID 1645884);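 further: nucleotide exchange releases bodipy-GDP from Rap1 and this lowers its fluorescence; nearly all actives have a fitted effect of over 65% in size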; further: potency means the concentration at half of the fitted maximal effect
Chain of Rap guanine nucleotide exchange factor 4 (Homo sapiens) (Q8WZA2 whole entry, looked up): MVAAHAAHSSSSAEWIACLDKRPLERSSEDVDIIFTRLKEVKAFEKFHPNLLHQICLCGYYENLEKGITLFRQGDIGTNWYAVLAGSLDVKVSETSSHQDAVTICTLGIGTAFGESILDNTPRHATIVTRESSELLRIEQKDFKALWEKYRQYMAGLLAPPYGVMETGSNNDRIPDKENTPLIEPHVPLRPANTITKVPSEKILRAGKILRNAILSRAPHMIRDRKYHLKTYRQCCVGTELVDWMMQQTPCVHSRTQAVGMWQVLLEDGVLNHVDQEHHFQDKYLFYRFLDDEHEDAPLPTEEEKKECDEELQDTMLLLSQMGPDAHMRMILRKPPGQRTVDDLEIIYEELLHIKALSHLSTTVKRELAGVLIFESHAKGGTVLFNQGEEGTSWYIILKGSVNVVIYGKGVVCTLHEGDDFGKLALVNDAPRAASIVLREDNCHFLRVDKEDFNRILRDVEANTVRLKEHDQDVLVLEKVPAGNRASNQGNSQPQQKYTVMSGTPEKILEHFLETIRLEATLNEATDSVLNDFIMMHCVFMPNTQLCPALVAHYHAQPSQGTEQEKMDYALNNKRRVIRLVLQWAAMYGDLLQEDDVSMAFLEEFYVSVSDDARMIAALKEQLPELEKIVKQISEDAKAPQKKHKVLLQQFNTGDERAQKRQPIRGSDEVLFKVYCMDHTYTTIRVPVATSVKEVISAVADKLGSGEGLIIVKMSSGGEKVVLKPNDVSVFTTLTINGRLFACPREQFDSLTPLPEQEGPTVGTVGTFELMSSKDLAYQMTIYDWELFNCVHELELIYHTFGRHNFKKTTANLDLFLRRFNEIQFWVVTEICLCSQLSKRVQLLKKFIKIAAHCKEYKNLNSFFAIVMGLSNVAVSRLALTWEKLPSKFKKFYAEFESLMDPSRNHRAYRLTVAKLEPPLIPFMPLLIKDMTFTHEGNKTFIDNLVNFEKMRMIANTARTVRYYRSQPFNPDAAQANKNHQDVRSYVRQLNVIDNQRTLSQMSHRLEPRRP

[4] = molecular target: Rap guanine nucleotide exchange factor 4 (Homo sapiens) (UniProt Q8WZA2); assay: Confirmatory qHTS for antagonist of cAMP-regulated guanine nucleotide exchange factor 4 (EPAC2) (AID 1645885); further: nearly all actives have a fitted effect of over 25% in size; further: potency means the concentration at half of the fitted maximal effect
[5] = molecular target: Rap guanine nucleotide exchange factor 3 (Homo sapiens) (UniProt O95398); assay: Counterscreen qHTS for antagonist of cAMP-regulated guanine nucleotide exchange factor 3 (EPAC1) (AID 1645888)
How it was run: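 Rap1B-BODIPY-GDP 250 nM + GDP 50 uM; cpds 7-pt, final 9.74 nM–152 uM (activator mode) or from 7.32 nM upwards (inhibitor mode); RT; FI 480/540 nm at 5 and 30 min, then ± cAMP, reread.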

SMILES	Potency [1]	Potency [2]	Potency [3]	Potency [4]	Potency [5]	activation [3]	activity change, negative = inhibition [5]
COC(=O)c1ccc2nc(C3CCCCC3)c(Cc3cccc(F)c3)n2c1	inactive	inactive	inactive	inactive	inactive		
CCOc1ccc(C(C(=O)NC2CCCC2)N(C(=O)c2snc(C(N)=O)c2N)C2CCCC2)cc1 (stereo not given)	inactive	inactive	inactive	inactive	inactive		
CCOC(=O)Cc1nn(Cc2ccccc2)c(=O)c2ccccc12	inactive	inactive	inactive	inactive	inactive		
CN(C)C(CNS(=O)(=O)c1ccc(Cl)cc1)c1cccnc1 (stereo not given)	inactive	inactive	inactive	inactive	inactive		
Cc1ccc2c(c1)C(c1ccccc1)CC(=O)O2 (stereo not given)	inactive	inactive	inactive	37.9 µM (active)	inactive		
COc1cc(C=NNc2ccc(S(=O)(=O)Nc3ccccc3C(=O)O)cc2[N+](=O)[O-])ccc1O	20 µM (active)	inactive		inactive		-6.92% [at 17.1 µM, percent relative to cAMP agonist control]	-11.1% [at 30.8 µM]
CC(C)(C)c1ccc(N=C2SCC(=O)N2Cc2cccs2)cc1	inactive	inactive	inactive	inactive	inactive		
O=S(=O)(c1cc(O)ccc1O)c1cccc2c(S(=O)(=O)c3cc(O)ccc3O)cccc12	44.7 µM (active)	inactive		inactive		5.63% [at 17.1 µM, percent relative to cAMP agonist control]	-9.89% [at 30.8 µM]
COc1ccc(NC(=O)c2c[nH]n3c(=O)cc(C4CCN(C(=O)OC(C)(C)C)CC4)nc23)cc1Cl	67.5 µM (active)	inactive	inactive	inactive	inactive		
Cc1ccc2nc3sc(C(=O)N4CCCc5ccccc54)c(N)c3cc2c1	inactive	inactive		inactive		4.98% [at 17.1 µM, percent relative to cAMP agonist control]	-0.0356% [at 30.8 µM]
Cc1ccccc1C(=O)NCC(=O)N1CCN(c2ccccn2)CC1	inactive	inactive		inactive		9.91% [at 17.1 µM, percent relative to cAMP agonist control]	-4.53% [at 30.8 µM]
CC(=C\c1ccccc1)/C=C1/SC(=S)N(CCCC(=O)O)C1=O	84.9 µM (active)	inactive	inactive	inactive	inactive		
O=C(/C=C/c1ccc(Cl)cc1)Nc1nccs1	inactive	inactive		inactive		2.3% [at 17.1 µM, percent relative to cAMP agonist control]	-6.03% [at 30.8 µM]
COc1ccc2c(c1)c1nnc(SCC(=O)NC3CC3)nc1n2C	inactive	inactive	inactive	84.9 µM (active)	inactive		
Cc1cccc(-n2nc(C)c(C(=O)Nc3cc(C)ccc3C)c2-n2cccc2)c1	inactive	inactive	inactive	inactive	inactive		
Cc1ccc(S(=O)(=O)N2C(c3ccc(Cl)c(Cl)c3)CC=C(C(=O)O)C2c2ccc(Cl)cc2)cc1 (stereo not given)	84.9 µM (active)	inactive	inactive	inactive	inactive		
COC(=O)c1ccc2nc(-c3ccccc3)c(Cc3ccc(C)cc3)n2c1	inactive	inactive	inactive	inactive	inactive		
Cc1ccc(S(=O)(=O)NC(=O)Cn2nnc(-c3ccccc3)c2COc2ccc3ccccc3c2)cc1	19 µM (active)	inactive	inactive	inactive	inactive		
CCCCCC(=O)Nc1ccc(C2C(=O)c3ccccc3C2=O)cc1	inactive	inactive	inactive	inactive	inactive		

SMILES	Potency [1]	Potency [2]	Potency [3]	Potency [4]	Potency [5]	activation [3]	activity change, negative = inhibition [5]
NNC(=O)c1cccc(COCC(F)(F)C(F)F)c1	inactive	inactive	inactive	inactive	inactive		
CCOc1ccc(S(=O)(=O)N2CCCCC2)c2ccccc12	inactive	inactive	inactive	inactive	inactive		
Cc1ccc(-c2cc3ccccc3nc2N2CCOCC2)cc1	inactive	inactive	inactive	inactive	inactive		
C#CCOCCOCCOCCNc1nc(N2CCN(C(=O)[C@H](Cc3cc4ccccc4[nH]3)n3cc([C@@H](N)Cc4ccc(O)cc4)nn3)CC2)nc(N2CCN(C(=O)[C@H](Cc3cc4ccccc4[nH]3)n3cc([C@@H](N)CC(C)C)nn3)CC2)n1	44.7 µM (active)	inactive		inactive		-1.86% [at 17.1 µM, percent relative to cAMP agonist control]	-28.3% [at 30.8 µM]
CSCc1cc(N(C)c2ccccc2)nc(-c2ccccc2)n1	inactive	inactive	inactive	6.01 µM (active)	inactive		
O=C1NN(c2ccccc2)C(=O)/C1=C\c1coc2ccc(O)cc2c1=O	21.3 µM (active)	inactive	inactive	inactive	inactive		
NC(=O)COC(=O)c1ccc(Cl)c(S(=O)(=O)N(Cc2ccccc2)c2ccc(Cl)cc2)c1	inactive	inactive		inactive		4.76% [at 17.1 µM, percent relative to cAMP agonist control]	-4.28% [at 30.8 µM]
COc1ccc(OC)c(N=Cc2c(O)c3ccccc3oc2=O)c1	inactive	112 µM (active)	89.1 µM (active)	inactive	inactive		
Cc1ccc(N(Cc2cccs2)C(=O)c2ccccc2Cl)cc1	inactive	inactive	inactive	inactive	inactive		
O=C(CN1CCOCC1)Nc1ccccc1Sc1ccc(Cl)cc1	inactive	inactive	inactive	inactive	inactive		
O=C1NN(c2ccccc2)C(=O)/C1=C\c1ccc(-c2cc([N+](=O)[O-])ccc2O)o1	37.9 µM (active)	inactive	inactive	60.1 µM (active)	inactive		
Cc1cccc(NC(=O)Cn2c(O)c(N=NC(=O)c3ccncc3)c3ccccc32)c1	inactive	inactive	inactive	inactive	inactive		
CCOc1ccc(NC(=O)CN(C)C(=O)c2cc(C3CC3)nn2-c2ccccc2)cc1OCC	inactive	inactive	inactive	inactive	inactive		
COc1ccc(NC(=O)c2ccc3c(SCC(=O)O)c4c(nc3c2)CCCC4)c(OC)c1	75.7 µM (active)	inactive	inactive	inactive	inactive		
CCSc1nc2ccccc2c(OCc2ccccc2Cl)c1C(=O)OC	inactive	inactive	inactive	inactive	inactive		
Cc1nnc(SCc2cccc3ccccc23)s1	inactive	inactive	inactive	inactive	inactive		
CC1CCN(c2ccc3c(c2)S(=O)(=O)c2ccccc2C3=O)CC1	inactive	112 µM (active)	100 µM (active)	inactive	inactive		
COc1ccc(CN2C(=O)CN(S(C)(=O)=O)CC2(C)C(=O)Nc2c(C)cccc2C)cc1OC (stereo not given)	inactive	inactive		inactive		5.79% [at 17.1 µM, percent relative to cAMP agonist control]	-5.99% [at 30.8 µM]
Cc1ccc([C@H]2C(C(=O)O)=CC[C@@H](c3ccc(Cl)c(Cl)c3)N2S(=O)(=O)c2ccc(C)cc2)cc1	56.2 µM (active)	inactive		inactive		12.8% [at 17.1 µM, percent relative to cAMP agonist control]	-5.89% [at 30.8 µM]

From PubChem BioAssay (NCATS)
